Results filed as inconclusive are left out. The source made the active and inactive calls. The call rests on the fitted dose curve; in most records, active means well fitted inhibition curve with a large enough effect; inconclusive means small, poorly fitted or top-dose-only effect; inactive means no such curve, though single readings can be large or run the other way.

A short description of this assay: P-glycoprotein substrates identified in KB-3-1 adenocarcinoma cell line, qHTS therapeutic library screen (AID 1346986). Further: nearly all actives have a fitted effect of over 60% in size. To be noted: KB-3-1 parental cells viability, CellTiter-Glo, 72 h; at 44.5 µM (top of the series). In a few lines: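 Compounds were tested in dose-response against KB-3-1 and KB-8-5-11 cells at 37 degree C for 72 h, and viability was measured by luminescence. AC50 values came from curve fitting with class-based activity calls.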
(In general: Quantitative high-throughput screening tests each substance at several concentrations.)
`NC(=O)c1cccc(N)c1`: the result was inactive.

Turning to `CC(C(=O)O)c1ccc2c(c1)CC(=O)c1ccccc1S2` (stereo not drawn), the outcome was inactive.

Consider `CC(C)OC(=O)OCOP(=O)(CO[C@H](C)Cn1cnc2c(N)ncnc21)OCOC(=O)OC(C)C`, for which the outcome was inactive.

In the case of `COc1nc(N)nc2c1ncn2[C@@H]1O[C@H](CO)[C@@H](O)[C@@H]1O`, the result was inactive.

In the case of `CCN1CCCC1CNC(=O)c1cc(S(N)(=O)=O)ccc1OC` (stereo not drawn), the outcome was inactive.

As to `COc1ccc(-c2ccc3cc(C(=O)O)ccc3c2)cc1C12CC3CC(CC(C3)C1)C2`, the outcome was inactive.

Regarding `CC(C)OC(=O)C(C(=O)OC(C)C)=C1SC=CS1`, the outcome was inactive.

`CNC1CCCN(c2c(F)cc3c(=O)c(C(=O)O)cn(C4CC4)c3c2OC)C1` (stereo not drawn): the result was inactive.

Regarding `O=C(O)CSCC(=O)NC1CCSC1=O` (stereo not drawn), the result was inactive.

With `CC1=CC(=O)c2ccccc2C1=O`, the result was inactive.

As to `NS(=O)(=O)c1cc2c(cc1Cl)NC(C(Cl)Cl)NS2(=O)=O` (stereo not drawn), the result was inactive.

On to `COC(c1ccccc1)(c1ccccc1)[C@H](Oc1nc(C)cc(C)n1)C(=O)O`, for which the outcome was inactive.

Regarding `COc1cc(NS(=O)(=O)c2ccc(N)cc2)nc(OC)n1`, the result was inactive.

For the origin of these results see PubChem BioAssay (NCATS).
